Source: PubChem BioAssay (Tox21)
Results filed as inconclusive are left out. Calls of active or inactive are those of the source. Unless noted, the call rests on the fitted dose curve; in most records, active means well fitted curve in the direction sought with a large enough effect in the repeat runs; inconclusive means weak or mixed curves; inactive means no such curve, though single readings can be large; an effect the other way counts as inactive or inconclusive.

Key:
[1] = qHTS assay to identify aromatase inhibitors - cell viability counter screen (AID 743084);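 further: cells stimulated with testosterone during compound exposure; nearly all actives have a fitted effect of over 55% in size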
[2] = biological target: Aryl hydrocarbon receptor (Homo sapiens) (UniProt P35869); experiment: qHTS assay to identify small molecule that activate the aryl hydrocarbon receptor (AhR) signaling pathway (AID 743085);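 further: HG2L7.5c1 human HepG2 liver cells with stably integrated DRE-driven firefly reporter; series mostly up to about 70 µM; nearly all actives have a fitted effect of over 15% in size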
In short: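 24 h compound exposure, 37C, HepG2-derived HG2L7.5c1 cells with DRE-responsive luciferase. Readouts: fluorescence viability, then luminescence at room temperature after 30 min.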

[3] = qHTS assay to identify small molecule that activate the aryl hydrocarbon receptor (AhR) signaling pathway - cell viability counter screen (AID 743086);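 further: HepG2 liver cells carrying the AhR DRE luciferase reporter; series mostly up to about 70 µM; nearly all actives have a fitted effect of over 45% in size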
In short: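 Cytotoxicity counter screen: CellTiter-Fluor signal (30 min, 37 C) in 4000 HepG2 cells/well carrying the DRE-luciferase reporter, following 24 h compound exposure at 37 C.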

[4] = biological target: Peroxisome proliferator-activated receptor gamma (Homo sapiens) (UniProt P37231); experiment: qHTS assay to identify small molecule agonists of the peroxisome proliferator-activated receptor gamma (PPARg) signaling pathway (AID 743094; active means well fitted activation curve with a large enough effect in the signal ratio in the repeat runs, not every such curve was filed as active; the % refers to the signal ratio)
In short: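 Quantitative HTS agonist mode: stable HEK293H line with UAS-beta-lactamase reporter under PPARg control, 17 h compound exposure at 37C, fluorescence after 1 h FRET substrate loading at room temperature.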

[5] = biological target: Peroxisome proliferator-activated receptor gamma (Homo sapiens) (UniProt P37231); experiment: qHTS assay to identify small molecule antagonists of the peroxisome proliferator-activated receptor gamma (PPARg) signaling pathway (AID 743191; calls by dose curve; further: series mostly up to about 63 µM; nearly all actives have a fitted effect of over 30% in size)
In short: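 Beta-lactamase reporter under UAS control in HEK293H PPARg-bla cells; compound treatment 17 h at 37C. Read-out: fluorescence intensity after 1 h room-temperature incubation with LiveBLAzer B/G FRET substrate.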

[6] = qHTS assay to identify small molecule antagonists of the peroxisome proliferator-activated receptor gamma (PPARg) signaling pathway - cell viability counter screen (AID 743194); further: nearly all actives have a fitted effect of over 55% in size
In short: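 Viability was measured as CellTiter-Glo luminescence in GeneBLAzer PPARg UAS-bla HEK293H cells. These cells had been exposed 17 h at 37 C to compounds together with rosiglitazone at 50 nM final, with the beta-lactamase readout taken in the same wells.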

[7] = qHTS assay for small molecule agonists of the antioxidant response element (ARE) signaling pathway (AID 743202; active means well fitted activation curve with a large enough effect in the signal ratio in the repeat runs, not every such curve was filed as active; the % refers to the signal ratio)
In short: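 Quantitative high-throughput format in HepG2 cells bearing an integrated ARE-beta-lactamase reporter. Compound exposure lasted 16 h at 37 C, and fluorescence was read 2 h after adding LiveBLAzer B/G substrate at room temperature.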

[8] = qHTS assay for small molecule agonists of the antioxidant response element (ARE) signaling pathway - cell viability counter screen (AID 743203; calls by dose curve; further: nearly all actives have a fitted effect of over 55% in size)
In short: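 Seeded at 2,000 cells/well, ARE-bla HepG2 cells were incubated 5 hrs before compound addition. After 16 hrs of treatment at 37C with 5% CO2, CellTiter-Glo reagent was added and luminescence read 30 min later.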

[9] = qHTS assay for small molecule activators of the heat shock response signaling pathway - cell viability counter screen (AID 743209); further: nearly all actives have a fitted effect of over 50% in size
In short: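 First, HSE-bla HeLa cells were seeded at 1500 cells/well and kept overnight at 37 C. Next, compounds were pinned in and incubated 5 h. After the FRET substrate step, CellTiter-Glo was added and luminescence read 30 min later.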

[10] = qHTS assay for small molecule activators of the heat shock response signaling pathway (AID 743210; active means well fitted activation curve with a large enough effect in the signal ratio in the repeat runs, with a control signal flat, not every such curve was filed as active; the % refers to the signal ratio;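 further: HeLa cells with beta-lactamase reporter driven by heat shock elements; series mostly up to about 63 µM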)
In short: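 HeLa HSE-bla cells, overnight plating; cpd in DMSO 5 h, 37 C; LiveBLAzer B/G FRET substrate 2.5 h RT; fluorescence intensity read.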

Measured: Potency

Aryl hydrocarbon receptor (Homo sapiens), sequence (P35869 whole entry, looked up): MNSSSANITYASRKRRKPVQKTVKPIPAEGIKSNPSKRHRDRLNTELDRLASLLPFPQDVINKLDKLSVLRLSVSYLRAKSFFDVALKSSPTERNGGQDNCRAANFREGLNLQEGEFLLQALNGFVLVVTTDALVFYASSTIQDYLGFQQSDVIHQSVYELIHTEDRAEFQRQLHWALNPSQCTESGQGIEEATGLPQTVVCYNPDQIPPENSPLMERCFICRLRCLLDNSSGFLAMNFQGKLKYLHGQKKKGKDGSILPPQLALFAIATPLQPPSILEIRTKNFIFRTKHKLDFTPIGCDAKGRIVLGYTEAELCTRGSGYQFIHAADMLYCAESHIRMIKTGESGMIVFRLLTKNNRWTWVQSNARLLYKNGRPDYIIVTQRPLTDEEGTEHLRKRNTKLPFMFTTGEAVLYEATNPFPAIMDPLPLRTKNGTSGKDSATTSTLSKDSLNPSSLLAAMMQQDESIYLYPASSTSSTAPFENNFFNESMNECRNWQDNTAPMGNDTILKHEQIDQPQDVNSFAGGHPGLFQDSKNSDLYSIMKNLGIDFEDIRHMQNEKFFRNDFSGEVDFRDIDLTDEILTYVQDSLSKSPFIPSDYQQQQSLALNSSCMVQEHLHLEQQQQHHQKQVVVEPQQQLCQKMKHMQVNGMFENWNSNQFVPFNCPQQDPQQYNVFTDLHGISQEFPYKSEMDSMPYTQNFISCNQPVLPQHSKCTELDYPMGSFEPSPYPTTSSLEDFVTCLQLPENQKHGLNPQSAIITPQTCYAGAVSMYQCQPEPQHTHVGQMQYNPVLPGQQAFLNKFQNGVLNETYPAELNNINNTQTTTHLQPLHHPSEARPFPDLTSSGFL
Peroxisome proliferator-activated receptor gamma (Homo sapiens), sequence (P37231 whole entry, looked up): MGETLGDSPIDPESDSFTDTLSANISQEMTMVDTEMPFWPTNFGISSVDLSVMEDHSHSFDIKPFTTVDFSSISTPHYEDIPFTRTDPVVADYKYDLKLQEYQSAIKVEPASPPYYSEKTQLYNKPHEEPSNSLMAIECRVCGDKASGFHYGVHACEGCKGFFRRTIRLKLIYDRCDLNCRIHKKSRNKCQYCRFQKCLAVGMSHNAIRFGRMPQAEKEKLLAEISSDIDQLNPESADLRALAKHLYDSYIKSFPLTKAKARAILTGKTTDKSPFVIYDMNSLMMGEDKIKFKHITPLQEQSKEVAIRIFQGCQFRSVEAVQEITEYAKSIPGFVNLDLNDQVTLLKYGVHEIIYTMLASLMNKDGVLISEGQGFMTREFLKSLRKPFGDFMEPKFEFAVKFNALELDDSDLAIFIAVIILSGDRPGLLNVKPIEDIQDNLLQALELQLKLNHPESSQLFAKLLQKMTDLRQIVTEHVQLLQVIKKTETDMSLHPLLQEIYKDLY

CN(C)CCCNCCC#N
not listed: [10]
inactive: all other assays above

CCCCCCCCCCCCOC(C)=O
inactive: all assays above

CCCCCCCCCCCCCCCCI
inactive: all assays above

CCc1nccnc1C
not listed: [10]
inactive: all other assays above

CCOC(=O)CCc1ccccc1
inactive: all assays above

Nc1ccnc(=O)[nH]1
inactive: all assays above

CCCCCCCCC(=O)OCC
inactive: all assays above

CC(=O)OC(C(=O)c1ccccc1)c1ccccc1 (centres undefined)
not listed: [10]
inactive: all other assays above

O=C1c2ccccc2-c2ccccc21
inactive: all assays above

CC(C)(CO)[C@@H](O)C(=O)NCCCO
inactive: all assays above

C[C@H](CCC(=O)O)[C@H]1CC[C@H]2[C@@H]3[C@H](O)C[C@@H]4C[C@H](O)CC[C@]4(C)[C@H]3C[C@H](O)[C@]12C
inactive: all assays above

CCC(=O)c1ccc(O)cc1
not listed: [7]
inactive: all other assays above

CCCCCCCCCCC
not listed: [7]
inactive: all other assays above

COC(=O)CCC(=O)O
not listed: [7]
inactive: all other assays above

CCCO
not listed: [9]
inactive: all other assays above

CCCCC(CC)C(=O)OC(C)C (centres undefined)
not listed: [5]
inactive: all other assays above

Cc1cccc(C(=O)O)c1[N+](=O)[O-]
not listed: [7] | [9] | [10]
inactive: all other assays above

C[CH2][Ge]([Cl])([CH2]C)[CH2]C
not listed: [9]
inactive: all other assays above

C[C@H]1O[C@H](O[C@H]2[C@H](O)[C@@H](O)[C@@H](O[C@H]3[C@H](O)[C@@H](O)[C@H](O)O[C@@H]3CO)O[C@@H]2CO)[C@H](O)[C@@H](O)[C@@H]1N[C@H]1C=C(CO)[C@@H](O)[C@H](O)[C@H]1O
not listed: [9]
inactive: all other assays above

NS(=O)(=O)c1ccc(Cl)c(S(N)(=O)=O)c1
not listed: [7] | [9]
inactive: all other assays above

Cc1c(C(C)C)c(=O)n(-c2ccccc2)n1C
not listed: [9]
inactive: all other assays above

Cc1ccccc1C
not listed: [9]
inactive: all other assays above

CCCCC/C=C/CC(=O)OC
inactive: all assays above

COC(/C=C(\C)CCC=C(C)C)OC
not listed: [7]
inactive: all other assays above

C=COCCOCCOC=C
not listed: [7] | [10]
inactive: all other assays above

C[C@H](CCC(=O)NCC(=O)O)[C@H]1CC[C@H]2[C@@H]3[C@H](O)C[C@@H]4C[C@H](O)CC[C@]4(C)[C@H]3C[C@H](O)[C@]12C
not listed: [7]
inactive: all other assays above
